Source: PubChem BioAssay

Experiments:
[1] = tested on: Botulinum neurotoxin type F light chain protease (Clostridium botulinum); experiment: Clostridium botulinum type F light chain protease inhibitors, microsphere substrate cleavage, validation (AID 588459); conditions: multiplex microsphere protease substrate cleavage assay, flow cytometry; at 10 µM; hits give high values
[2] = biological target: Botulinum neurotoxin type A (Clostridium botulinum) (UniProt P0DPI0); experiment: BoNT/A light chain protease inhibitors, biochemical, multiplex microsphere flow cytometry, validation set (AID 588460); conditions: at 10 µM, hits give high values
Botulinum neurotoxin type A (Clostridium botulinum), sequence (P0DPI0 whole entry, looked up): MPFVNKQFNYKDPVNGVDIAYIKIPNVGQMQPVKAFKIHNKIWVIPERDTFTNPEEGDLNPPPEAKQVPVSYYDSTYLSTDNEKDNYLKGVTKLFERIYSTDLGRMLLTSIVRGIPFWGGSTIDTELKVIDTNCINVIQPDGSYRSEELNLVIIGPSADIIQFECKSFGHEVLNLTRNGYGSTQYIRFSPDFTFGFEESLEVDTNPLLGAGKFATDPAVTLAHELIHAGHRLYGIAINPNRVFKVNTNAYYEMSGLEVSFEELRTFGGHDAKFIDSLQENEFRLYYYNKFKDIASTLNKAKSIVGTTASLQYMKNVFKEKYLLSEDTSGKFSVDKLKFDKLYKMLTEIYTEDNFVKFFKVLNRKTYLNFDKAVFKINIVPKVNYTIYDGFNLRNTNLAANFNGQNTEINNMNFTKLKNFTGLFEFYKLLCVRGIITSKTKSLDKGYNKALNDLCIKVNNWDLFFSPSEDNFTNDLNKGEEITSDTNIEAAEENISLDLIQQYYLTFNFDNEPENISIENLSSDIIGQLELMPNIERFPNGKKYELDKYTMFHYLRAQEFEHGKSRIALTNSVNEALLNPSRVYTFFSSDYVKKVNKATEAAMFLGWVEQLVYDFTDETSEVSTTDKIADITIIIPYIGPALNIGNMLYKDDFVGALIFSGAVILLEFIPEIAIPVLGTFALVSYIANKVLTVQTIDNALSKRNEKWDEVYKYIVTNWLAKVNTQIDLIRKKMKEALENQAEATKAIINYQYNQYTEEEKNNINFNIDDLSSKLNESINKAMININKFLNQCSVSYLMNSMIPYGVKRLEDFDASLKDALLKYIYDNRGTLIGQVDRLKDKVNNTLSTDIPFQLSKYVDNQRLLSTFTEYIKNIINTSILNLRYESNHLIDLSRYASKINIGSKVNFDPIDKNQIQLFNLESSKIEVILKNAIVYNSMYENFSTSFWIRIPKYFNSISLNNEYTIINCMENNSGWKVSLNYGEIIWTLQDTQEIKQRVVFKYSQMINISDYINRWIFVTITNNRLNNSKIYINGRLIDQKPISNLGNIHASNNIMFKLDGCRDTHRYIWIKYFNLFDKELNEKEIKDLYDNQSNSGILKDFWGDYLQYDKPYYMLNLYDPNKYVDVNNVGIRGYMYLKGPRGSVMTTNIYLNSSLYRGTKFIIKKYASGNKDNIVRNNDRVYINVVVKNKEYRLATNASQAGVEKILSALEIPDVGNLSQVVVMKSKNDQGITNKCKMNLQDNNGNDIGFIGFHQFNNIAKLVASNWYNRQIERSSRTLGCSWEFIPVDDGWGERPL

[3] = biological target: Lethal factor (Bacillus anthracis) (UniProt P15917); experiment: Bacillus anthracis lethal factor inhibition, microsphere flow cytometry protease assay, validation at 10 µM (AID 588461); conditions: multiplex microsphere protease cleavage assay, hits give high values
Lethal factor (Bacillus anthracis), sequence (P15917 whole entry, looked up): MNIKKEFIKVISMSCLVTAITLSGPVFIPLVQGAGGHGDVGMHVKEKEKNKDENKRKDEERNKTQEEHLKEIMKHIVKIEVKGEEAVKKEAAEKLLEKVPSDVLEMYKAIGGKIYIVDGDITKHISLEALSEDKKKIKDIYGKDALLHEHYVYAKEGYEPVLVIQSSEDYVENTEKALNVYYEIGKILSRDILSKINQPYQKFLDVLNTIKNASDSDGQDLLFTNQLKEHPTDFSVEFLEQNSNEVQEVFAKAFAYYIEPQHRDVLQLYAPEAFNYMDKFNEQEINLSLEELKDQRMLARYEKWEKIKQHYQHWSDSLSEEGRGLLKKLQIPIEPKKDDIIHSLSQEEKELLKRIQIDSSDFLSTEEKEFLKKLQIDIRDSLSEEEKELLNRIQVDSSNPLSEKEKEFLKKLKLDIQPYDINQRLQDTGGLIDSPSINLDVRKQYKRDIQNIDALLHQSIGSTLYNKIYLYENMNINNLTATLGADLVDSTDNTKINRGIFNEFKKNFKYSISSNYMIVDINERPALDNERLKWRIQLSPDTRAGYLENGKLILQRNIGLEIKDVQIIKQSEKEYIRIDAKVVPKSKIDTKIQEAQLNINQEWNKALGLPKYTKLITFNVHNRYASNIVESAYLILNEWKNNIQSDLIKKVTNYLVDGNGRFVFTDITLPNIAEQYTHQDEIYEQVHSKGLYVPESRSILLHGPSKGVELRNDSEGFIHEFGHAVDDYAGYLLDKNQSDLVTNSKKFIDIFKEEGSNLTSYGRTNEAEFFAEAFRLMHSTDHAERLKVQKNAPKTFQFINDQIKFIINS

Measured: inhibition

COc1ccc(/C=C\C(=O)c2c(O)ccc3c(C)cc(=O)oc23)cc1OC
inactive: [1] 1.5% | [2] 0.2% | [3] -2.9%

O=c1[nH]cnc2c1ncn2[C@@H]1O[C@H](CO)[C@@H](O)[C@H]1O
inactive: [1] 1.2% | [2] 0.1% | [3] -8%

CC1(C)O[C@@H]2C[C@H]3[C@@H]4C[C@H](F)C5=CC(=O)CC[C@]5(C)[C@H]4[C@@H](O)C[C@]3(C)[C@]2(C(=O)CO)O1
inactive: [1] 1.1% | [2] -0.8% | [3] 10.7%

O=C(Oc1ccccc1)Oc1ccc2c(c1)oc(=O)c1ccccc12
inactive: [1] -1.6% | [2] -0.4% | [3] 0.9%

O=c1ccn([C@@H]2O[C@H](CO)[C@@H](O)[C@H]2O)c(=O)[nH]1
inactive: [1] 0.8% | [2] -0.2% | [3] 1.9%

COc1cc2c(cc1OC)C1(CCCC1)CNC2c1cccc([N+](=O)[O-])c1 (stereo not given)
inactive: [1] 1% | [2] 0.1% | [3] -9.4%

c1cnc(N2CCN(Cc3ccc4c(c3)OCO4)CC2)nc1
inactive: [1] -2.3% | [2] -1.4% | [3] -5.5%

O=c1cc(Cn2ccnc2)c2cc3c(cc2o1)CCC3
inactive: [1] 1.9% | [2] -1.1% | [3] -3.2%

CC(=O)O[C@H]1CSC[C@H]1NC(=O)c1ccccc1
inactive: [1] -2.6% | [2] -1.2% | [3] -4.4%

Cn1c(=O)c2nc3ccccc3nc2n(C)c1=O
inactive: [1] -0.9% | [2] 0.5% | [3] -5.4%

CCOc1ccc2nc(NC(=O)NC3CCCCC3)sc2c1
inactive: [1] 0% | [2] -1.5% | [3] -3.9%

Cn1c(=S)n(C)c2ccccc21
inactive: [1] 4% | [2] 0.1% | [3] 2.8%

O=C1C(Cc2c[nH]c3ccccc23)NC(=S)N1Cc1ccccc1 (stereo not given)
inactive: [1] -0.2% | [2] 0.3% | [3] -1.8%

CC(=O)O[C@H]1CC[C@H]2[C@@H]3CCc4cc(O)ccc4[C@H]3CC[C@]12C
inactive: [1] -3.4% | [2] -0.9% | [3] -2.4%

CSCC[C@H](NC(=O)NC1CCCC1)C(=O)O
inactive: [1] 0.9% | [2] 0.2% | [3] -0.2%

NS(=O)(=O)c1cc2c(cc1Cl)NCNS2(=O)=O
inactive: [1] -3.8% | [2] -2.4% | [3] -4.7%

O[C@H]1COC2C1OC[C@@H]2O (stereo not given in full)
inactive: [1] -2.3% | [2] -0.4% | [3] 0%

COc1cc(-c2cccs2)cc(=O)c2c(C)oc(C)c12
inactive: [1] 1.4% | [2] 2.1% | [3] -4%

O=C(O)CCCCCN1C(=O)C(=O)/C(=C(/O)c2ccccc2)C1c1ccccc1 (stereo not given)
inactive: [1] 0.2% | [2] 0.9% | [3] -6.7%

CCOc1ccc(C(=O)NCC2(c3ccccc3)CCOCC2)cc1
inactive: [1] -5.3% | [2] -0.2% | [3] -6.4%

CN1CCC(=C2c3ccccc3CC(=O)c3sccc32)CC1
inactive: [1] 8% | [2] 0.8% | [3] -4%

Cc1ccc(NC(=O)CSc2nc(O)c(Cc3ccccc3)c(=O)n2-c2ccccc2)cc1
inactive: [1] -0.8% | [2] -0.6% | [3] 2%

CCCNCC(O)COc1ccccc1C(=O)CCc1ccccc1 (stereo not given)
inactive: [1] 1.5% | [2] 0% | [3] -1.2%

CC1(C)C(=O)OC(c2cccs2)C2(CCCCC2)C1=O (stereo not given)
inactive: [1] -2.1% | [2] -1.3% | [3] -6.2%

Nc1ccc(S(=O)(=O)NC(=O)c2ccccc2)cc1
inactive: [1] 1.2% | [2] 1.3% | [3] -2.7%

O=C(O)c1cccnc1
inactive: [1] 1.8% | [2] 2% | [3] 2.5%

COC(=O)c1ccccc1NC(=O)NCc1ccccc1
inactive: [1] 2.7% | [2] 0.1% | [3] 0.8%

COc1c2c(nc3occc13)C(CC=C(C)C)(OC)C(O)CC2 (stereo not given)
inactive: [1] 0.8% | [2] 0.9% | [3] -4.1%

CCN(CC)CCOC(=O)C1(C2CCCCC2)CCCCC1
inactive: [1] 1.9% | [2] 1% | [3] -2.4%

CC1(C)Cc2ccccc2-c2n[nH]c(=S)n21
inactive: [1] -0.3% | [2] 0.5% | [3] 1.7%

O=c1cc(-c2ccccc2)oc2cc(OCc3ccccc3)cc(O)c12
inactive: [1] -0.8% | [2] -0.6% | [3] -4.8%

CC1=C(/C=C/C(C)=C/C=C/C(C)=C/C(=O)O)C(C)(C)CCC1
inactive: [1] 0.8% | [2] -0.1% | [3] 0.4%

COc1cccc2cc(-c3ccccc3)c(=O)oc12
inactive: [1] -1.9% | [2] -1.7% | [3] 1.7%

CC1CCCc2sc3ncn(N)c(=N)c3c21 (stereo not given)
inactive: [1] 0.9% | [2] 0.3% | [3] -1.1%

CCCCC[C@H](O)/C=C/[C@@H]1[C@@H](CCCCCCC(=O)O)[C@@H](O)C[C@H]1O
inactive: [1] -2.9% | [2] -1.3% | [3] 0.1%

COc1ccc(CC(=O)Nc2cccc(C(=O)Nc3ccccc3C(=O)O)c2)cc1OC
inactive: [1] -5.3% | [2] -3.3% | [3] 1.8%

COc1cc2c(cc1OC)C(c1ccc(-c3cc(Cl)ccc3Cl)o1)=NCC2
inactive: [1] 0.4% | [2] 0.7% | [3] -4.2%

O=C1N[C@@H](Cc2cnc[nH]2)C(=O)N2CCC[C@@H]12
inactive: [1] 1.2% | [2] 0.3% | [3] -5.3%

Cc1nc2ccccc2n1CC(O)Cn1c2ccccc2c2ccccc21 (stereo not given)
inactive: [1] 2.9% | [2] -0.1% | [3] -0.7%

COc1ccc(Cc2nc(-c3ccc(Br)cc3)no2)cc1
inactive: [1] -0.7% | [2] -1.6% | [3] -5.8%

COc1cc2c(cc1OC)CN(Cc1ccc(C)s1)CC2
inactive: [1] 2.4% | [2] 0.7% | [3] -1.2%

CN(C)c1cc(NC(=O)CN2CCOCC2)c2ccccc2n1
inactive: [1] 0% | [2] -1.5% | [3] -4.6%

C[C@]12CC[C@H]3[C@@H](CCC4=CC(=O)CC[C@@]43C)[C@@H]1CC[C@@H]2C(=O)CO
inactive: [1] 3.9% | [2] -2.4% | [3] -10%

COc1ccc(C(=O)CCN2CCc3cc(OC)c(OC)cc3C2)cc1
inactive: [1] -2.2% | [2] -0.3% | [3] -2.9%

O=C(/C=C/c1ccco1)Nc1ccccc1C(=O)O
inactive: [1] 0.9% | [2] -0.2% | [3] 1.7%

CCC(C)NCCOc1ccccc1C (stereo not given)
inactive: [1] 1.2% | [2] -0.1% | [3] 5.2%

CCc1cn([C@H]2C[C@H](O)[C@@H](CO)O2)c(=O)[nH]c1=O
inactive: [1] -0.5% | [2] -2.2% | [3] 1.6%

CC(=O)Oc1c2occc2cc2ccc(=O)oc12
inactive: [1] -2.4% | [2] -1% | [3] -7.3%

Cc1ccc2ncnc(NCCCCCC(=O)O)c2c1
inactive: [1] 1.7% | [2] -1.1% | [3] -4.7%

O=C(O)/C=C/c1cnc[nH]1
inactive: [1] 1.9% | [2] -0.2% | [3] -0.5%

CCOc1cc2oc(=O)c3c(c2cc1Cl)CCC3
inactive: [1] 3% | [2] -0.7% | [3] -2.7%

Cc1cccc2c(=O)n3c(nc12)CCCCC3
inactive: [1] 0.4% | [2] -1.4% | [3] -10.4%

COc1ccc(OC)c(S(=O)(=O)N2CCCc3ccccc32)c1
inactive: [1] -4.6% | [2] -0.4% | [3] -0.9%

Cc1ccc(C(=O)N2CC3(C(C)C)CN(C(=O)c4ccc(C)cc4)CC(C(C)C)(C2)C3=O)cc1
inactive: [1] 5% | [2] -0.5% | [3] -2.5%

CC(C)COc1ccc(Cc2cnc(N)nc2N)cc1
inactive: [1] 5% | [2] 2% | [3] 1.9%

COc1ccc(-c2c3c(=O)n(C)c(=O)n(C)c3cn2C2CCCCC2)cc1
inactive: [1] 1.1% | [2] -1.9% | [3] -3.1%

O=C(Nc1cccc(-c2nc3ncccc3o2)c1)c1ccccc1
inactive: [1] 2.8% | [2] -0.9% | [3] -1.6%

O=c1c2ccccc2nc2n1CCCN2
inactive: [1] -4.6% | [2] -2.9% | [3] -7.9%

O=C(Oc1cccccc1=O)c1ccccc1
inactive: [1] 1.1% | [2] -1.5% | [3] 0.9%

Cn1c(=O)c2c(ncn2Cc2ccccc2)n(C)c1=O
inactive: [1] 3.3% | [2] 3% | [3] 7.6%

COc1cc(C(=O)OCCn2c(=O)c3c(ncn3CCN(C)C)n(C)c2=O)cc(OC)c1OC
inactive: [1] 5.1% | [2] 2.5% | [3] -3.1%

CC1(C)CC(=O)C(C(=O)CCCCC(=O)C2C(=O)CC(C)(C)CC2=O)C(=O)C1
inactive: [1] 1.2% | [2] 0.8% | [3] -5.7%

Oc1ccc(/C=C/c2cc(O)cc(O)c2)cc1
inactive: [1] -6.7% | [2] -2.2% | [3] 3.7%

O=C(Cc1ccccc1)NNC(=O)Cc1ccccc1
inactive: [1] 0.3% | [2] 1.7% | [3] -1.2%

CC(C)C(=O)Nc1c(O)c2ccccc2[nH]c1=O
inactive: [1] 3.5% | [2] -0.8% | [3] 1.1%
